# Assay results published in PubChem BioAssay (NCI).
# The panel holds about 83,000 compounds, 20% with a hit somewhere; the sample as a whole holds those more often.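 Percent growth is the endpoint: 0 to 100 indicates growth inhibition (40 means 60% inhibition), 0 means no net growth, and negative values indicate cell death.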 Unmarked numbers belong to inactive results. Activity calls are given as the source filed them. How the source made its calls: active means growth percent below 10; inactive means the rest.
# Test system: HL-60(TB) leukemia
# Experiment: NCI-60 one-dose screen, 48 h (100 = growth as untreated, 0 = no growth, -100 = all killed)
# Conditions: 10 µM unless noted
row,Compound,growth
1,O=C(CSc1nnc(-c2cccs2)n1-c1ccccc1)Nc1ccccc1F,66.3%
2,Cc1ccc(-n2c(/C=C3\C(=O)Nc4ccccc43)ccc2CO)cc1,25.4%
3,COc1ccc(/C=N/NC(=O)CSc2nc(-c3cnccn3)cc(-c3cccs3)c2C#N)cc1OC,101%
4,C#Cc1cc(C(=O)Nc2ccc(CNCCN3CCOCC3)c(C(F)(F)F)c2)ccc1C,86%
5,OCC(Nc1ncnc2ccc(-c3cnc4cnccn34)cc12)c1ccccc1 (stereo not given),78.1%
6,CCOC(=O)/C(F)=C/C1CC1CCc1cccc(C(F)(F)F)c1 (stereo not given),91.4%
7,CC1CC(=O)C2=C(C1)Nc1ccc(Br)cc1CC2c1c[nH]c2ccc(Br)cc12 (stereo not given),21.2%
8,COc1ccc(/C=N/Nc2nc(N/N=C/c3ccc(OC)cc3O)nc(N3CCOCC3)n2)c(O)c1,30.9%
9,Clc1ccc2[nH]cc(-c3cncn3CCc3ccc4c(c3)OCO4)c2c1,52.1%
10,CN1CCN(c2ccc(Nc3nc(NCCNC(=O)c4ccccc4)c4sccc4n3)cc2)CC1,22.2%
11,C=C(C=O)[C@@H]1CC[C@]2(C(=O)O)CC[C@]3(C)C(CC[C@@H]4[C@@](C)(CCC#N)[C@H](C(=C)C=O)CC[C@]43C)[C@@H]12 (stereo not given in full),2.63% (active)
12,N/C(=N\OC(=O)CSc1nc2ccccc2s1)c1ccc(Cl)cc1,108%
13,CO/N=C1\CCc2c(sc(NC(=O)c3cccc(C(F)(F)F)c3)c2C(N)=O)C1,70.3%
14,CCOC(=O)c1c(NC(=O)c2ccc(F)cc2F)sc2c1CCC(=O)C2,91.9%
15,CCN(CC)c1ccc(/C=N/NC(=O)c2ccc(S(N)(=O)=O)cc2)cc1,2.37% (active)
16,C#CCOc1ccccc1/C=N/Nc1nc(-c2ccc(Cl)cc2)cs1,90.8%
17,COc1ccc([C@H]2C(=O)N(c3cc(OC)c(OC)c(OC)c3)[C@@H]2c2ccc(OC)c(O)c2)cc1,-21.2% (active)
18,COc1ccc2c(c1)c(-c1cc(N)n3nc(-c4cn(C)c5ccc(OC)cc45)cc3n1)cn2C,5.19% (active)
19,Cn1cc(-c2cc(N)n3nc(-c4cn(C)c5ccccc45)cc3n2)c2ccccc21,11.6%
20,CCN(CC)c1ccc2cc(C(=O)NCCOCCOCCOCCn3cc(CCC(=O)Nc4ccc(C(=O)c5ccc(NC(=O)OC(C)(C)C)cc5)cc4)nn3)c(=O)oc2c1,37%

row,Compound,growth
1,COc1ccc2sc(NC(=O)CCCCCCNC(=O)C(O)(O)C(F)(F)F)nc2c1,11.8%
2,O=c1oc2ccc(-c3ccc(F)cc3F)cc2c(=O)n1-c1ccc(F)c(F)c1,-18.9% (active)
3,COc1ccc2c(c1)c(CC(=O)[Se]CC(=O)O)c(C)n2C(=O)c1ccc(Cl)cc1,53.7%
4,COc1ccc(-c2cnc(NC(=O)CCCCCCNC(=O)C(O)(O)C(F)(F)F)s2)cc1,10.5%
5,CCOC(=O)c1c(NCC(=O)Nc2cccc(Cl)c2)sc2c1CCCC2,90.8%
6,O=C(CN1CCN(c2cc(=O)n(-c3ccccc3)c3ccccc23)CC1)Nc1cccc(C(F)(F)F)c1,28.6%
7,CN(C)CCCOc1ccc(C(=C(c2ccccc2)C2CCCC2)c2ccc(OCCCN(C)C)cc2)cc1,-57.1% (active)
8,CC(C)(C)OC(=O)N1CCN(S(=O)(=O)/N=C2\NC(=O)NC2=C(Cl)Cl)CC1,40.3%
9,Cn1c(SCC(=O)c2ccc(F)cc2)nc2ccccc2c1=O,97.9%
10,O=C(CCCCCCN1CC(=O)N2[C@@H](C3CC3)c3[nH]c4ccccc4c3C[C@H]2C1=O)NO,31.8%
11,CN1CCN(Cc2ccc(NC(=O)c3cncc(C#Cc4cnc5ccc(N)nn45)c3)cc2C(F)(F)F)CC1,2.82% (active)
12,CCOC(=O)c1ccc(NC2=C(Cl)C(=O)c3nc(C)ccc3C2=O)cc1,47.5%
13,N/C(=N\C(N)=N\c1nc2ccccc2s1)c1ccc(Cl)cc1,90.3%
14,C#C[C@]1(O)CC[C@H]2[C@@H]3CC=C4c5sc(-c6cccc(F)c6)nc5CC[C@]4(C)[C@H]3CC[C@@]21C,79.6%
15,Cc1cc2nc3c4cc(Cl)ccc4n(CC(=S)NCCN(C)C)c3nc2cc1C,-63.4% (active)
16,O=C(NCCCNc1cc(-c2cn(-c3ccccc3)nc2-c2cccc(O)c2)ccn1)Nc1cc(C(F)(F)F)cc(C(F)(F)F)c1,71.9%
17,O=C(CNc1nc(-c2cccc([N+](=O)[O-])c2)cs1)Nc1cccc(Cl)c1,105%
18,CN1CCN(Cc2ccc(NC(=O)c3cncc(C#Cc4cnc5ccc(N6CCN(C)CC6)nn45)c3)cc2C(F)(F)F)CC1,-31.5% (active)
19,Cc1ccc(CSC2=C(Cl)CN(c3ccc(Cl)cc3)C2=O)cc1,110%
20,C[C@@H]1CN(c2ccc3ncc(C#Cc4cncc(C(=O)Nc5ccc(CN6CCN(C)CC6)c(C(F)(F)F)c5)c4)n3n2)C[C@H](C)O1,-30.7% (active)
